# Laboratory results published in PMC12864922, “TDP-43 directly inhibits mRNA accumulation in neurites through modulation of mRNA stability”.
# Over roughly 9,900 sequences, “r (bound/input frequency ratio)” has its median near 0.7; the highest 2% begin near 6.5. Shown is part of a subset that was picked to be rich in the highest values.
# B1: ENSMUSG00000042529.154|Kcnj12 (ssRNA)
# RNA: GGGAGUUCUACAGUCCGACGAUCGCUUCGAUAUCCGCAUGCUAAACACCAGAGUGGGUGCUUCUUAGAAAAGGACACUCAGGAAAUUAGUAUGGGGUCUGGGUCCCACAUCCCCAGGAAGUGGGUCAGCCCCACGUCCCCCGCUGGACUCACAGCUUGAGUUGUGCCUUAGAGACUCUGGUUGUCUGGCUUCCGUCAUUUCUGGUUUUCUCAGACUUGUUUAAUCUUUCCCUACUGCCCUAAGUCCACUCAUGAAGCUCCCCAGGCCCUUCUGAGAUUGCAGAGGCUGCUUGCUCAUAGCCAUCUCUUGCGGUCGCACUAGUGUGGAAUUCUCGGGUGUCAAGG
# B2: ENSMUSG00000061578.1390|Ksr2|74:78;177:181 (ssRNA)
# RNA: GGGAGUUCUACAGUCCGACGAUCGCUUCGAUAUCCGCAUGCUACUUUGUAAAUGAUUCUGUUGCCUUUUUCUAAACACAAAGUAUAUAUACCUAUAAAUGCUAUAUAUAUUAUAUAACACAAUAUACAUAAAGACUACUUCUUGUACAGCCCUCCACGGACCUCAGGCCCACUGUUUUCUCCAUGUCUGUCUGUACUGACUGUUGCAGAAUGAGCUGAUCAUACAUCUUGAUUCUCCAUUUUCCUUCUGGACCACAUGUCUCUUCCUUUUCCUUUUUAGAUCUGUCUUGCUCUCUGUCUCUCUCUCUUGCGGUCGCACUAGUGUGGAAUUCUCGGGUGUCAAGG
# B3: ENSMUSG00000022095.44|Fam160b2 (ssRNA)
# RNA: GGGAGUUCUACAGUCCGACGAUCGCUUCGAUAUCCGCAUGCUACUGGCUCCUAAGGCAGUGGUAUUCUUGGAGCCUUUUAGAGGAGCUAGAGGAUGGCCAGUGAGCGCCUAGAUGCUGCCCUGCAUGUGUUGCGUGACUAUCUCUGCUAUAUUGUGACCAGGGCCACAACAUGAGACAACUCCAGGGGCCAGGGAGAUGAACUGCUGUCUUUGAGGCUGGCUAAAAAAACAAUCCAGUCCAGAGAGAUGGGGAGGGGGGGAGCAAGAACCCUGUCUGUUACAUUAGGUAUCAUGGAAGCUGCUCUCUUGCGGUCGCACUAGUGUGGAAUUCUCGGGUGUCAAGG
# B4: ENSMUSG00000029636.316|Wasf3 (ssRNA)
# RNA: GGGAGUUCUACAGUCCGACGAUCGCUUCGAUAUCCGCAUGCUAUGGCAAAACUUUUUUUGGUAAGGUCCUUAUGCUCUCAGGGUGGAGGGAAGACAUUAAAGCUACGCAGCCAUUGUCAGGAUUUUUUCUACUGAUGUCACAUCAGAAUAUAACUAGUGGCUCCUUACUCACAAAUGUUCACGAGCUUCUCCGUUGUCACUUGUCCUGUAGUUUUGCCAACAAGUUAAUUUUAGUUUGAUUUUAUAGCUAGAGAGAAAGCUUUUGCCCGUUGCAUUCUGUAACCUUCAAAAGAAUGAGAAACGCUCUUGCGGUCGCACUAGUGUGGAAUUCUCGGGUGUCAAGG
# B5: ENSMUSG00000061578.330|Ksr2|114:118 (ssRNA)
# RNA: GGGAGUUCUACAGUCCGACGAUCGCUUCGAUAUCCGCAUGCUACUCCAAGGAAGCCAGGGGAGGGGGACUCCUCAGGAAGGAGUGACCAGUCACCUGCCUCCCAGGGUUCUGCCUUGCCCUUAAGCUAGGGUCCUUCAAGCAUCCACAGACUUAGACACACGUGGUAACAUGCUUGUAAUCCUGGCACUCUGGAGGCUGAGGCAGGAGGAUAACAAGUCUAGACUAUAUAUGAUUUCUGAGGGUCUGUUAGUGAAUAAGUACCUGGAUGACAUGGGACAAGUCCCAGCCUUCCCUGCUCCUGCCUCUUGCGGUCGCACUAGUGUGGAAUUCUCGGGUGUCAAGG
# B6: ENSMUSG00000061578.809|Ksr2 (ssRNA)
# RNA: GGGAGUUCUACAGUCCGACGAUCGCUUCGAUAUCCGCAUGCUACUUUGCCUCUACUAGAUGAUCUUGCAUCUGUCUUUGUGGGACUCUUUUUAUGAGGAACCAGUCCUGUUGAAUCGGGGUGCUCUGUAUUAGUUAUUUUUGUAACUUGUGAUUGUAACCAAAUGCCCGAUAGAAACAGCAUUCUGGCUCACAGUUUCAAAGGGCUCAGUCCAUAGCUGCCUGACUCUGUGUUUCUAGGCCUUUCUUGAGGCAAGUGUUCAUCAUGAUAGUGUGAGGGUGAGGAGGAGUUUCUUCAUGGCAAACUCUUGCGGUCGCACUAGUGUGGAAUUCUCGGGUGUCAAGG
# B7: ENSMUSG00000034801.220|Sos2 (ssRNA)
# RNA: GGGAGUUCUACAGUCCGACGAUCGCUUCGAUAUCCGCAUGCUAAUUUGACUAAUUUGUAAGUCUGGAACAAAAGUGUCUUAUGGCAUAAGAACCAACUGCCAUUGUCAAACCUAUUAACUGUCUUUAAUCUCGUGUUAACUGAAAUUUUUGAAAAGUUUUUCCAGAUUAGUAAUAUUUAAACAGAAAAUACUUUAAAAAGCUUUAUUAAAUUUUUUAAUCAGGAUAAAGCUUUGCCAUUUGGAUACUAUCAUUCAAAGUGAUCAAGGUAUGUAUGUUAUGCUGAUAGUGCAGUAGCAGCCAUUCUCUUGCGGUCGCACUAGUGUGGAAUUCUCGGGUGUCAAGG
# B8: ENSMUSG00000031028.102|Tub (ssRNA)
# RNA: GGGAGUUCUACAGUCCGACGAUCGCUUCGAUAUCCGCAUGCUAGGCCCAAAGGGGGUUAGGAGUGGUAGGGAUAGGUGCGUGGCAGGUCCCUGCUAGGAUUGCAGGGGCCUGGCCAUGUGUAUUAGCUGGAGGCUUAGAAUGCUAGCUCAUUUGUUGCUACAGAUUUGCCCAGUGCUUGCACACGUAAGAACCCAGCUCUCAAGGCCAAAUAUCUGAGUGGAUGGGGAUGAUAGGAGUCAUCCAGUAGACUCCCUACAUCAGGGCUCUCAGCAGCCCCAGCACAACACCUAUGACACACACACCUCUUGCGGUCGCACUAGUGUGGAAUUCUCGGGUGUCAAGG
# B9: ENSMUSG00000032194.202|Kank2|53:57 (ssRNA)
# RNA: GGGAGUUCUACAGUCCGACGAUCGCUUCGAUAUCCGCAUGCUAGACAGGCUGCACCUUUCUCUAACUGGGGUUCCUUUCUGGCCCCAGGAUCUCACACACGUUCGUGGGGGGAUUUUGUUGUUGUUUCUUUGUUUCUUUUCUUCAUAAAGAAGAAAAAGGAAACAACUUCUAGAUGUGCCUUGCGAUAGGGAGGACUUUGUCCUCUCAAGUCUCCCUGUCGUAUCCAGAUCACAGCUGAACCCACUGGGCCUUGGCGCCAAACCUCAGCAGGGCAGCAUUGAGACUCAUGGACUAAAGGAAAGCUCUUGCGGUCGCACUAGUGUGGAAUUCUCGGGUGUCAAGG
# B10: ENSMUSG00000022095.275|Fam160b2|1:15;62:66;198:203 (ssRNA)
# RNA: GGGAGUUCUACAGUCCGACGAUCGCUUCGAUAUCCGCAUGCUACACACACACACACACAGAGAGAGAGAGAGAGAGAGAGAGCUGUGAGUACACAUGGGUGCUGCACACGGACAGGAGCAGAUCUUGGUGGAGUGGGUCUACACUUGAGAUUUGUACUCGUUUGAGAGGCUGGGCAAUACUCAAUGCACUUUGGCAUUUGCAUGGUGUCUUCACAACAGCACAGCAAUAAACAUUGUGAUACACACGACAUGCUGACUCUCCCCAGUCUGCUUUUCUUUUCCCCAAGCUUUUCUGCCCCUGUACUCUUGCGGUCGCACUAGUGUGGAAUUCUCGGGUGUCAAGG
# B11: ENSMUSG00000061578.1474|Ksr2 (ssRNA)
# RNA: GGGAGUUCUACAGUCCGACGAUCGCUUCGAUAUCCGCAUGCUAAAUAAAUGGAUGGAUGGAUGGAUUGAUUUGUGAAUGAAUGGAUGAAUGGAUGGGUAGGUGGGUGGAUGCAUAGGCAAGUAGAUGAAUGAAUAUGUGGGUAGAAGGGUGAGUGGGUGGAUGAAUGGAUGGAUAGGUUGGUAGGUUAAUGUAUUCGUGGAUGGGUGAAUGGAUGGAUGGAUAGAUAGAUGGGAAGGUGGAUGGACAGAUGGAUGGAUGGAUAGAUAGAUGGACAGGUGGUUGGUGGAUAAAUGAGUGAAUGACUCUUGCGGUCGCACUAGUGUGGAAUUCUCGGGUGUCAAGG
# B12: ENSMUSG00000061578.1471|Ksr2|12:16 (ssRNA)
# RNA: GGGAGUUCUACAGUCCGACGAUCGCUUCGAUAUCCGCAUGCUAUGGAUGGAUAGCAUACUGAAUAAAUGGAUGGAUGGAUGGAUUGAUUUGUGAAUGAAUGGAUGAAUGGAUGGGUAGGUGGGUGGAUGCAUAGGCAAGUAGAUGAAUGAAUAUGUGGGUAGAAGGGUGAGUGGGUGGAUGAAUGGAUGGAUAGGUUGGUAGGUUAAUGUAUUCGUGGAUGGGUGAAUGGAUGGAUGGAUAGAUAGAUGGGAAGGUGGAUGGACAGAUGGAUGGAUGGAUAGAUAGAUGGACAGGUGGUUGGUCUCUUGCGGUCGCACUAGUGUGGAAUUCUCGGGUGUCAAGG
# B13: ENSMUSG00000058297.476|Spock2 (ssRNA)
# RNA: GGGAGUUCUACAGUCCGACGAUCGCUUCGAUAUCCGCAUGCUAGCUGUGUUGGAAAGAGUUCAACCAAAUUACGGCAGCACCACAUCUUGCCGAGCCCUGGAGCUGCCCUACUAAGAGCCUCCUUAGCCCUGGGUGCUGGGAAGGAUGGUGUACGUUGGGGAAGUUUGAGGUUGGAGAGAGUAAAUGUGCCUUGAGAGACCACUCAGAGGUCCCAGGAGGAACGGGGGCGGGGCUUAGCCUGGGAGUUCUGGCAGGAGGCAAAGUUGGUGAGAGUCCUGGGACAUCUUACCCCCAGUGUUCCACUCUUGCGGUCGCACUAGUGUGGAAUUCUCGGGUGUCAAGG
# Biological target: TDP-43 (Homo sapiens, UniProt Q13148 1-414)
# Sequence (Q13148 whole entry): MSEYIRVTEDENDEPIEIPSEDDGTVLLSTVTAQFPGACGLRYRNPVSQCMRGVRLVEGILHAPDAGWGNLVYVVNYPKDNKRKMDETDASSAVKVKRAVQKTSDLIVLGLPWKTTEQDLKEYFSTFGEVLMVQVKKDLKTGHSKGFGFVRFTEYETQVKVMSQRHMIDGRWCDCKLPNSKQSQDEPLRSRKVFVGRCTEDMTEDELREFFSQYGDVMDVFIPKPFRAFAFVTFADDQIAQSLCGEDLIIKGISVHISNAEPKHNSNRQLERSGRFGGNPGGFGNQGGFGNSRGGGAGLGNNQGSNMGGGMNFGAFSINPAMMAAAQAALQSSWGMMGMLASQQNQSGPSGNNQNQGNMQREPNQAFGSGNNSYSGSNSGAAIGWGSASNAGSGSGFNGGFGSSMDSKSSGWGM
# Test: RNA Bind-n-Seq with designed 260-mer pool; 25 mM Tris-HCl, 150 mM KCl, 3 mM MgCl2, BSA (printed 500 mg/mL), 20 units/mL SUPERase IN; pH not stated; 500 nM RNA pool, 1 h, 4 C; TDP-43 5, 50, 500 nM; high values mean tight binding
# Settings: protein: recombinant; tags: SBP (GST cleaved off with PreScission; pGEX-GST-SBP)
# Summary of the method: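 Binding (R) is the ratio of each oligo's mapped-read-normalized abundance in the bound fraction to its abundance in the input. To obtain it, SBP-tagged recombinant TDP-43 (5, 50 or 500 nM) on streptavidin beads was incubated with 500 nM of an in vitro-transcribed 260-nt 3′ UTR oligo pool for 1 h at 4 °C in 25 mM Tris-HCl, 150 mM KCl, 3 mM MgCl2, BSA and SUPERase IN. The RNA retained after washing was released with biotin, then reverse transcribed, amplified by PCR and sequenced.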
row,Binder,binding signal
1,B1,0.462 R (bound/input frequency ratio)
2,B2,0.257 R (bound/input frequency ratio)
3,B3,1.48 R (bound/input frequency ratio)
4,B4,0.157 R (bound/input frequency ratio)
5,B5,1.65 R (bound/input frequency ratio)
6,B6,0.455 R (bound/input frequency ratio)
7,B7,0.0389 R (bound/input frequency ratio)
8,B8,1.03 R (bound/input frequency ratio)
9,B9,0.269 R (bound/input frequency ratio)
10,B10,2.5 R (bound/input frequency ratio)
11,B11,3.43 R (bound/input frequency ratio)
12,B12,8.75 R (bound/input frequency ratio)
13,B13,3.44 R (bound/input frequency ratio)
